Experimental data reported in PubChem BioAssay (NCI).
The panel holds about 83,000 compounds, 20% with a hit somewhere; the sample as a whole holds those more often.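 Note: values are percent growth. 100 is the growth of untreated cells, values between 100 and 0 indicate rising inhibition; between -100 and 0 indicates cell death.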 A number with no mark means an inactive call. Calls of active or inactive are those of the source. How the source made its calls: active means growth percent below 10; inactive means the rest.

Tested on: HL-60(TB) leukemia
Test: NCI-60 one-dose screen, 48 h (100 = growth as untreated, 0 = no growth, -100 = all killed)
Details: 10 µM unless noted

Structure (SMILES) | growth
O=C(/C=C/c1ccc(Cl)cc1)c1ccc(Cl)cc1 | 69.2%
CC(=O)c1ccc(NCn2nc(-c3ccc(Cl)cc3)oc2=S)cc1 | 88.9%
CCOc1ccc(/C=N/NC(=O)c2cccc3ccccc23)cc1OCC | 100%
COc1ccc(/C=C2/C(=O)N=C3N2NC(c2ccccc2)=CN3c2ccccc2)cc1 | 101%
COC(=O)[C@@]12CC=C(C)[C@]3(C[C@H](c4ccoc4)OC3=O)[C@H]1C=C[C@@H](O)[C@@]2(O)C(=O)OC | 107%
CON1CCC[C@]2(C)[C@H]3CC[C@@H]4[C@H]5[C@@H](O)C(C)(C)CC[C@]5(CO)CC[C@@]4(C)[C@]3(C)CC[C@H]2C1(C)C | 91.5%
COc1cccc(-c2nn(-c3ccccc3)cc2-c2ccnc(NCCCNS(=O)(=O)c3ccc(Cl)cc3)c2)c1 | 40%
O=C(Oc1cccc2ccccc12)Oc1cccc2ccccc12 | 88.4%
CCOc1ccc(I)cc1 | 128%
CCOC(=O)Cc1cnc(N/N=C(\C)c2cc3ccccc3o2)s1 | 65.2%
OCC1OC(n2ccc3c(NO)ncnc32)C(O)C1O (stereo not given) | -35.1% (active)
COc1ccc(Br)c(C=O)c1 | -16.3% (active)
COc1ccc(-c2cn(-c3ccc(Cl)cc3)c(SCC(=O)c3ccc([N+](=O)[O-])cc3)n2)cc1 | 84%
CCOC(=O)n1cc(C2=C(c3cn(C)c4ccccc34)COC2=O)c2ccccc21 | -23.6% (active)
CCOc1cc(/C=N\NC(=O)N/N=C/c2ccc(O)c(OCC)c2)ccc1O | -22.2% (active)
